Compound activity deposited in PubChem by National Center for Advancing Translational Sciences (NCATS).
The list is not random: actives were taken first. Their share in the collection is about 11%.
JMJD2A Tudor inh: inhibitors of human JMJD2A Tudor domain. O75164. AlphaScreen JMJD2A-Tudor / H3K4me3 peptide binding. Potency, µM (titrated, usually from 114 µM), usual class: inhibitors. 4.4% of 390,000 active. AID 504339; also: nearly all actives have a fitted effect of over 50% in size
BAZ2B block: BAZ2B (human) inhibition. Potency, µM (series often up to 114 µM), usual class: inhibitors. Q9UIF8. AlphaScreen BAZ2B-H3K14Ac peptide displacement. 4.4% of 360,000 active; also: nearly all actives have a fitted effect of over 60% in size
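Complex of BAZ2B and biotin-H3K14Ac (50 nM apiece) forms over 30 min at RT, then faces library compounds up to 110 uM for another 30 min; AlphaScreen beads added, 20 min dark incubation, luminescence read.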
G9a block: blocks human histone lysine methyltransferase G9a. Potency, µM (top dose mostly 102 µM), most hits filed as inhibitors. AID 504332. 8.8% of 350,000 active. G9a H3K9 monomethylation, AlphaScreen, 2 h; also: nearly all actives have a fitted effect of over 75% in size
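G9a (20 nM) was preincubated 15 min with compound, then reacted 2 h at room temperature with 500 nM biotin-H3K9 peptide and 20 µM SAM. Monomethyl-H3K9 detected by AlphaScreen using anti-H3K9me1 antibody.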
PLK1 PBD block: PLK1 (human) polo-box domain binding inhibition; P53350; Plk1 PBD binding of FITC phosphopeptide, fluorescence polarization; Potency, µM, hits mostly inhibitors; 2.8% of 360,000 active; AID 720504; also: series mostly up to about 57 µM; nearly all actives have a fitted effect of over 65% in size
VDR inh: vitamin D3 receptor (human) inhibition | P11473 | VDR-SRC2-3 peptide fluorescence polarization, 2 h | Potency, µM, most hits filed as inhibitors | 0.93% of 400,000 active
Target sequence (P11473 whole entry, looked up): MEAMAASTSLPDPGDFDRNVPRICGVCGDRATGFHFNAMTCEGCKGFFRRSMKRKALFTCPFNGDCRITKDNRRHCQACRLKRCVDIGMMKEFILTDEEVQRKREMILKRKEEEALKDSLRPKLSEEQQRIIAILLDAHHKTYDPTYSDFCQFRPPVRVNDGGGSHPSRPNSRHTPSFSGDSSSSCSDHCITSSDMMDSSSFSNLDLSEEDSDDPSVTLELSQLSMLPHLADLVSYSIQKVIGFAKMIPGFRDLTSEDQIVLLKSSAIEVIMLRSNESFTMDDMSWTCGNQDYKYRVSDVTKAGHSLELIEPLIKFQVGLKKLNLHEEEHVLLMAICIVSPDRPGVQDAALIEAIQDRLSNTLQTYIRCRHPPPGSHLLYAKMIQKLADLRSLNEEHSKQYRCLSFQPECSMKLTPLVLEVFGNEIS
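Compounds are added to VDR with labelled SRC2-3 coactivator peptide and held 2 h at room temperature. Inhibition of the VDR–peptide interaction is then read as a change in fluorescence polarization.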
HP1b chromo inh: HP1-beta chromodomain-methylated histone interaction inhibition; Potency, µM (top dose mostly 114 µM), actives largely listed as inhibitors; AID 540317; 0.56% of 390,000 active; AlphaScreen HP1-beta / biotin-H3K9me3 peptide binding; also: nearly all actives have a fitted effect of over 70% in size
Target sequence (P83916 whole entry, looked up): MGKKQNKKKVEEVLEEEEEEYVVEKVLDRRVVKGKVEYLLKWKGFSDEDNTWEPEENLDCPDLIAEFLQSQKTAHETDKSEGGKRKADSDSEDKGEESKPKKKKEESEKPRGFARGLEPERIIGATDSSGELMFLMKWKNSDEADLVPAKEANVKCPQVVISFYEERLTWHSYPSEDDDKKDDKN
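HP1-beta protein (50 nM final) preincubated 30 min at room temperature with biotinylated H3(1-18)K9me3 peptide (50 nM) in PBS pH 7.4, 0.01% Tween-20, then compound added for 30 min. AlphaScreen streptavidin donor/nickel chelate acceptor beads (10 ug/mL final), 30 min dark, luminescence read.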
Hits are given with their value; . = inactive; ? = inconclusive; / = not tested or not shown; ! = not active in a repeat; [ ] = remark or other dose. Calls follow the shape of the dose curve; as a rule, active = well fitted curve in the direction sought with a large enough effect; inconclusive = small, poorly fitted or top-dose-only effect, or another doubt; inactive = no such curve, though single readings can be large; an effect the other way counts as inactive or inconclusive.

SMILES	JMJD2A Tudor inh	BAZ2B block	G9a block	PLK1 PBD block	VDR inh	HP1b chromo inh
Cc1cc(S(=O)(=O)NC2CCCCC2)ccc1-n1cnnn1	.	.	/	.	?	.
O=C(O)C1OC(Oc2c(-c3ccc(O)c(O)c3)oc3cc(O)cc(O)c3c2=O)C(O)C(O)C1O (configuration not stated)	31.6µM	35.5µM	31.6µM	.	.	?
CC(C(=O)Nc1ccc2c(c1)OCCO2)N1CCN(C(=O)c2ccco2)CC1 (configuration not stated)	.	.	?	.	.	.
CCOC(=O)C1CCN(CCC(=O)Nc2ccccc2)CC1	.	.	.	.	.	.
Cc1cc(C)c(S(=O)(=O)N2CCCCC2CCNC(=O)C(=O)NCc2cccnc2)c(C)c1 (configuration not stated)	.	.	.	.	.	.
O=C1NC(=S)S/C1=C\c1coc2ccccc2c1=O	?	?	50µM	?	.	.
CC(=O)c1ccc(S(=O)(=O)NC2CCCCCCC2)cc1	.	.	.	.	.	.
COc1ccc(N2CC(=O)N(c3ccccc3)C2=S)cc1	.	.	.	.	.	.
CN(C)c1cccc(C(=O)OCC(=O)NCc2ccco2)c1	.	.	.	.	.	.
Cc1[nH]n(-c2ccccc2)c(=O)c1-c1ccccc1	.	/	.	.	.	.
CC1=C(C(=O)N2CCOCC2)C(c2c(C)cc(C)cc2C)NC(=S)N1 (configuration not stated)	.	.	.	.	.	.
O=C(CCN1C(=O)c2ccccc2S1(=O)=O)Nc1cccc(F)c1	.	.	.	.	.	.
Cc1cccc(N2CCN(C(=O)c3cc(C)oc3C)CC2C)c1 (configuration not stated)	.	?	.	.	.	.
CCN(CC)c1cc(C)c2cc(NC(=O)c3ccc(Br)o3)ccc2n1	?	?	56µM	.	.	.
COc1ccc(Cl)cc1Nc1nc(Cl)nc(NCCO)n1	/	/	/	.	/	/
CCOC(=O)C1CCN(Cc2ccc(OC)c(OCc3ccccc3)c2)CC1	.	56µM	28µM	.	.	.
CCOC(=O)C1CCN(C(=O)Cc2cccs2)CC1	.[11.4 µM]	.	.	29.9µM	.	.
COc1cc2c(CCNC(C)=O)c[nH]c2cc1O	.	/	20µM!	.	.	.
CC1=CC2C(C)(C)CC(=O)C[C@]2(C)CC1COc1ccc2c(c1)CC(=O)C=C2 (some centres not stated)	/	/	/	/	.	/
O=c1c(-c2n[nH]c(=S)n2-c2ccccc2)cccn1Cc1cccc(Cl)c1	28µM	.	3.5µM	.	.	.
COCc1oc2ccc(NS(=O)(=O)c3ccc(C)cc3)cc2c1C(=O)OC	.	.	.	/	.	.
O=C1C2=C(C(=O)c3ccccc31)C1O[C@](c3ccsc3)(Cc3ccccc31)O2	/	10µM	.[2.33 µM]	/	/	/
N#CC(c1ccc(Cl)cc1)c1ccc2c(C(F)(F)F)cc(C(F)(F)F)nc2n1 (configuration not stated)	50µM	32µM	11µM	.	.	8.9µM
Cc1cc(C)c2c(NC(=O)CCl)nn(C)c2n1	.	.	.	.	.	.
CCOc1ccc(/C(O)=C2/C(=O)C(=O)N(CC3CCCO3)C2c2ccco2)cc1 (configuration not stated)	79µM	.	?	.	.	.
SMILES	JMJD2A Tudor inh	BAZ2B block	G9a block	PLK1 PBD block	VDR inh	HP1b chromo inh
O=C(O)c1ccccc1C(=O)Nc1ccc(-n2ccc(C(F)(F)F)n2)cc1	.	.	79.4µM	.	.	.
C/C(=N\NC(=S)NC1CCCCC1)c1cccs1	?	50µM	?	.	.	?
NS(=O)(=O)c1ccc(NC(=S)N2CCN(Cc3ccc(Cl)c(Cl)c3)CC2)cc1	?	.	?	.	.	.
COc1ccc2[nH]c3c(N4CCN(Cc5ccc6c(c5)OCO6)CC4)ncnc3c2c1	?	50µM	50µM	.	.	.
CCOc1ccc(NC(=O)c2cc3c(n(-c4ccc(OC)cc4)c2=O)CC(C)(C)CC3=O)cc1	.	?	.	/	.	.
C/C(=N\Nc1nc(C(C)(C)C)cs1)c1ccc(O)cc1	?	?	32µM	?	?	.
C=CCn1c(-c2c[nH]c3ccccc23)n[nH]c1=S	6.3µM	.	4µM	.	.	.
COC(=O)c1ccc(N=Cc2c(-c3ccccc3)[nH][nH]c2=O)cc1	.	?	40µM	.	.	.
Fc1ccc(SCCc2ccncc2)cc1	.	22.4µM!	50.1µM!	23.8µM	?	.
CCn1c(-c2c[nH]c3ccccc23)n[nH]c1=S	4µM	.	1.3µM	.	.	.
O=C(COc1ncnc2ccccc12)N1CCN(S(=O)(=O)c2ccc(Cl)cc2)CC1	?	.	.	29.9µM	.	.
O=C(O)CCCCCN1C(=O)/C(=C\c2cn(-c3ccccc3)nc2-c2cccs2)SC1=S	40µM	13µM	16µM	.	.	.
O=C1CCCCCN1Sc1ccccc1	.	.	10µM	1.06µM	12.6µM	.
O=C(Cn1cnc([N+](=O)[O-])c1)NCCc1ccccc1	.	.	28µM	.	.	.
Cc1nc2c(C)cccc2c(SC(=N)N)c1CC=C(Cl)Cl	?	?	7.94µM	?	.	.
COc1ccc(/C=N/Nc2nc(C(=O)O)cs2)cc1	?	44.7µM	39.8µM	?	.	.
COc1ccc(N2CCN(C(c3ccco3)c3sc4nc(C)nn4c3O)CC2)cc1 (configuration not stated)	.	?	45µM	.	.	.
COc1cccc(COCC(O)Cn2cnc3cc(C)c(C)cc32)c1 (configuration not stated)	3.5µM	?	6.3µM	.	.	?
CC(C)[C@@H]1CC[C@@H](C)C[C@@H]1P(=O)(c1ccccc1)c1ccccc1	/	/	?	/	.	/
N#Cc1c(NC(=O)c2ccccc2)sc2c1CCCCC2	.	.	.	.	.	.
CCOC(=O)c1ccccc1NC(=O)CSc1nc2ncccc2[nH]1	.	.	.	/	.	.
c1ccc(C2=Nn3c(nnc3-c3cccs3)SC2)cc1	.	.	.	.	.	.
COc1ccc2ccccc2c1CNC(C)CCc1ccccc1 (configuration not stated)	79µM	.	/	.	.	.
O=c1c2sc3ccccc3c2n(Cc2cccc(F)c2)c(=O)n1CCc1ccccc1	.	.	.	/	.	.
CCCCSc1nc2c(cc1C#N)CCC2	.	.	4µM	.	.	.
COc1ccccc1OCC(=O)NCC(c1ccc(Cl)cc1)N1CCCCC1 (configuration not stated)	.	.	.	/	.	.
Cc1cccc(C)c1-n1c(C)nn(-c2ncc(C(F)(F)F)cc2Cl)c1=O	.	.	.	.	.	.
COc1ccc(CNC(=O)Cc2csc3nc(-c4ccc(F)cc4)cn23)cc1	.	.	.	/	.	.
